About 8,800 targets were measured; listed, in parts, are those with a hit and a random draw of the rest. About 0.5% of all pairs of compound and target were hits.
Experiments:
Assay in all cases: log2 fold change, soluble protein after heating vs DMSO (PISA); higher = thermal stabilisation; K562 lysate, 10 uM; active = over 0.2 and 3.5 SD of the protein, either way, in both replicates (recomputed)
[1] = compound: C=CC(=O)N1CCC[C@@H](n2nc(-c3ccc(Oc4ccccc4)cc3)c3c(N)ncnc32)C1 [ibrutinib]
Outline: (§1)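 Quantification was by TMTpro 16plex LC-MS/MS with equalised channel sums, applied to the supernatant after 21,000xg for 90 min. Samples were crude K562 extract at 1 mg/mL protein in PBS pH 7.4 with 1 mM MgCl2, treated with 10 μM compound for 30 min, heated for 3 min across 48°C-58°C, pooled and brought to 0.5% NP-40 at 4°C. Values are log-two fold changes in thermal stability relative to solvent controls, from duplicates.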

[2] = compound: CC(=O)c1cnc2ccc(-c3cc(Cl)c(O)c(Cl)c3)nc2c1N[C@H]1CC[C@H](CN(C)C)CC1
Outline: as §1

[3] = compound: CC(C)(C)Cn1c(N)nc2ccc(-c3[nH]c(C(C)(C)C)nc3-c3ccc(F)cc3)nc21 [ralimetinib]
Outline: as §1

[4] = compound: CC(C)(O)CC(=O)NCCn1ccc2ncnc(Nc3ccc(Oc4cccc(C(F)(F)F)c4)c(Cl)c3)c21
Outline: as §1

[5] = compound: CC(C)C1=C2N=C(C=C(N2N=C1)NCC3=CC=CC=C3)NCCCCCCN
Outline: as §1

[6] = compound: CC1=C(C(CC(=O)N1)C2=CC=C(C=C2)C(F)(F)F)C(=O)NC3=C(C=C4C(=C3)C=NN4)F
Outline: as §1

[7] = compound: CC1=C(C2=C(C=C1)C(=O)C3=CC=CC=C3N2CCCN)C
Outline: as §1

[8] = compound: CC1=C(C=C(C=C1)NC(=O)C2=CC(=CC=C2)C(C)(C)C#N)NC3=CC4=C(C=C3)N=CN(C4=O)C
Outline: as §1

[9] = compound: CC1=C(C=C(C=C1)NC(=O)C2=CC(=CC=C2)N(C)C)NC(=O)C3=CC=C(C=C3)O
Outline: as §1

[10] = compound: CC1=CC=C(C=C1)SC2=C3C=C(SC3=CN=C2)C(=O)N
Outline: as §1

[11] = compound: CCCS(=O)(=O)Nc1ccc(F)c(C(=O)c2c[nH]c3ncc(-c4ccc(Cl)cc4)cc23)c1F [vemurafenib]
Outline: as §1

[12] = compound: CCCS(=O)(=O)Nc1ccc(F)c(C(=O)c2c[nH]c3ncc(Cl)cc23)c1F
Outline: as §1

[13] = compound: CCN(CCCOc1ccc2c(Nc3cc(CC(=O)Nc4cccc(F)c4)[nH]n3)ncnc2c1)CCOP(=O)(O)O [barasertib]
Outline: as §1

[14] = compound: CC[C@@H]1C(=O)N(C)c2cnc(Nc3ccc(C(=O)NC4CCN(C)CC4)cc3OC)nc2N1C1CCCC1
Outline: as §1

[15] = compound: CC[C@@H]1C(=O)N(C)c2cnc(Nc3ccc(C(=O)N[C@H]4CC[C@H](N5CCN(CC6CC6)CC5)CC4)cc3OC)nc2N1C(C)C [volasertib]
Outline: as §1

[16] = compound: CCn1c(C(=O)N(C2CC2)C2CC2)cc2c3c(ncn3C)c(Nc3cc(C)n(C)n3)nc21
Outline: as §1

[17] = compound: CCn1cc(-c2ccnc3[nH]c(-c4cccc(CN(C)C)c4)cc23)c(-c2ccc(NC(=O)N(C)C)cc2)n1
Outline: as §1

[18] = compound: CN1CCC(CNc2ccc3ncc(-c4cccc(OC(F)(F)F)c4)n3n2)CC1
Outline: as §1

[19] = compound: CN1CCN(CCOc2cc(OC3CCOCC3)c3c(Nc4c(Cl)ccc5c4OCO5)ncnc3c2)CC1 [saracatinib]
Outline: as §1

[20] = compound: CN1CCN(c2nc(C3=C(c4c[nH]c5ccccc45)C(=O)NC3=O)c3ccccc3n2)CC1 [sotrastaurin]
Outline: as §1

Measured: log2 fold change

SMAD9 (UniProt O15198)
Sequence of UniProt O15198 (O15198 whole entry, looked up): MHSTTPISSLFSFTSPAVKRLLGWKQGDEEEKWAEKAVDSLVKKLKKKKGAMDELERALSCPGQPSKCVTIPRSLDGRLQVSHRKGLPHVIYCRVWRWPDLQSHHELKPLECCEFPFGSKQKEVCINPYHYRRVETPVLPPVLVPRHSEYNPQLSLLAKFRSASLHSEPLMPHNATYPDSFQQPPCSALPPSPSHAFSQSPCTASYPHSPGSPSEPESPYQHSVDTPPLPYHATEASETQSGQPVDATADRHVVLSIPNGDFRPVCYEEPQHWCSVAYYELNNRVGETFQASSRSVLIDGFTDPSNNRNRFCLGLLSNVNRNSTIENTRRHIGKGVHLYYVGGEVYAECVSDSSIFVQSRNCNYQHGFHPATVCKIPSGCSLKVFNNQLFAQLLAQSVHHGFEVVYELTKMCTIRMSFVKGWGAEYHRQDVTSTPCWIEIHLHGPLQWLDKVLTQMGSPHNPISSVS
inactive: [1] -0.025 | [2] -0.018 | [3] -0.034 | [4] 0.029 | [5] 0.021 | [6] -0.038 | [7] 0.079 | [8] -0.028 | [9] -0.072 | [10] -0.029 | [11] -0.045 | [12] -0.003 | [13] 0.032 | [14] -0.011 | [15] 0.024 | [16] 0.111 | [17] 0.021 | [18] 0.048 | [19] 0.08 | [20] 0.007

SNRPD2 (UniProt P62316)
Sequence of UniProt P62316 (P62316 whole entry, looked up): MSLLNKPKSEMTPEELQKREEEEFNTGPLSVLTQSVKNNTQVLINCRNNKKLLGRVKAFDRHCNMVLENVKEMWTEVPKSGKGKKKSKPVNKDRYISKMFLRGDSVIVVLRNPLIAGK
inactive: [1] -0.028 | [2] -0.033 | [3] -0.018 | [4] -0.041 | [5] 0.007 | [6] -0.011 | [7] 0.016 | [8] 0.01 | [9] 0.015 | [10] -0.005 | [11] -0.008 | [12] -0.019 | [13] 0.001 | [14] 0.058 | [15] 0.033 | [16] 0.018 | [17] -0.083 | [18] 0.051 | [19] -0.021 | [20] 0.011

SNRNP40 (UniProt Q96DI7)
Sequence of UniProt Q96DI7 (Q96DI7 whole entry, looked up): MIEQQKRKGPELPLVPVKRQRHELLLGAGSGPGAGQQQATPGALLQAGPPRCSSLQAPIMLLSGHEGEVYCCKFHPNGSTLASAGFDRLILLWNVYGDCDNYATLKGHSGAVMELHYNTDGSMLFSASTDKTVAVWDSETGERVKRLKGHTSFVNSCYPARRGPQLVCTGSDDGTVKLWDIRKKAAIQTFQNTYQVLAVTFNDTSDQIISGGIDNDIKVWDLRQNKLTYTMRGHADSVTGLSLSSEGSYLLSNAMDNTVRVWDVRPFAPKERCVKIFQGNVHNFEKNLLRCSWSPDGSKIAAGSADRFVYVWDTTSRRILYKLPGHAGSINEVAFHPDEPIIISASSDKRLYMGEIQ
active: [7] 0.332
inactive: [1] -0.008 | [2] 0.026 | [3] -0.03 | [4] -0.047 | [5] -0.02 | [6] 0.042 | [8] 0.02 | [9] 0.069 | [10] 0.029 | [11] -0.032 | [12] 0.019 | [13] -0.06 | [14] -0.001 | [15] -0.024 | [16] -0.033 | [17] -0.115 | [18] 0.058 | [19] 0.01 | [20] -0.013

STOML2 (UniProt Q9UJZ1)
Sequence of UniProt Q9UJZ1 (Q9UJZ1 whole entry, looked up): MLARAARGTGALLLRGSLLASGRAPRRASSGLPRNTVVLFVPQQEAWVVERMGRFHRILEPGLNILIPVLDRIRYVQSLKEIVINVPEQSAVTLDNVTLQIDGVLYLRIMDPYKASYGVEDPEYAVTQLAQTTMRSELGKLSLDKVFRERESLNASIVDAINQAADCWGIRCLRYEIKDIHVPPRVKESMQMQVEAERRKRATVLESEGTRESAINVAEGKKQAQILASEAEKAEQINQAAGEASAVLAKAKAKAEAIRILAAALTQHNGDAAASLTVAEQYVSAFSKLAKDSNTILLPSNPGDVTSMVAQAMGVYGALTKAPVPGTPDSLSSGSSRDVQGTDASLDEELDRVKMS
inactive: [1] 0.017 | [2] -0.012 | [3] -0.015 | [4] -0.028 | [5] 0.033 | [6] -0.025 | [7] -0.04 | [8] 0 | [9] 0.002 | [10] -0.006 | [11] 0.026 | [12] 0.009 | [13] 0.115 | [14] 0.043 | [15] 0.033 | [16] -0.015 | [17] 0.111 | [18] -0.047 | [19] -0.01 | [20] -0.002

SMC3 (UniProt Q9UQE7)
Sequence of UniProt Q9UQE7 (Q9UQE7 whole entry, looked up): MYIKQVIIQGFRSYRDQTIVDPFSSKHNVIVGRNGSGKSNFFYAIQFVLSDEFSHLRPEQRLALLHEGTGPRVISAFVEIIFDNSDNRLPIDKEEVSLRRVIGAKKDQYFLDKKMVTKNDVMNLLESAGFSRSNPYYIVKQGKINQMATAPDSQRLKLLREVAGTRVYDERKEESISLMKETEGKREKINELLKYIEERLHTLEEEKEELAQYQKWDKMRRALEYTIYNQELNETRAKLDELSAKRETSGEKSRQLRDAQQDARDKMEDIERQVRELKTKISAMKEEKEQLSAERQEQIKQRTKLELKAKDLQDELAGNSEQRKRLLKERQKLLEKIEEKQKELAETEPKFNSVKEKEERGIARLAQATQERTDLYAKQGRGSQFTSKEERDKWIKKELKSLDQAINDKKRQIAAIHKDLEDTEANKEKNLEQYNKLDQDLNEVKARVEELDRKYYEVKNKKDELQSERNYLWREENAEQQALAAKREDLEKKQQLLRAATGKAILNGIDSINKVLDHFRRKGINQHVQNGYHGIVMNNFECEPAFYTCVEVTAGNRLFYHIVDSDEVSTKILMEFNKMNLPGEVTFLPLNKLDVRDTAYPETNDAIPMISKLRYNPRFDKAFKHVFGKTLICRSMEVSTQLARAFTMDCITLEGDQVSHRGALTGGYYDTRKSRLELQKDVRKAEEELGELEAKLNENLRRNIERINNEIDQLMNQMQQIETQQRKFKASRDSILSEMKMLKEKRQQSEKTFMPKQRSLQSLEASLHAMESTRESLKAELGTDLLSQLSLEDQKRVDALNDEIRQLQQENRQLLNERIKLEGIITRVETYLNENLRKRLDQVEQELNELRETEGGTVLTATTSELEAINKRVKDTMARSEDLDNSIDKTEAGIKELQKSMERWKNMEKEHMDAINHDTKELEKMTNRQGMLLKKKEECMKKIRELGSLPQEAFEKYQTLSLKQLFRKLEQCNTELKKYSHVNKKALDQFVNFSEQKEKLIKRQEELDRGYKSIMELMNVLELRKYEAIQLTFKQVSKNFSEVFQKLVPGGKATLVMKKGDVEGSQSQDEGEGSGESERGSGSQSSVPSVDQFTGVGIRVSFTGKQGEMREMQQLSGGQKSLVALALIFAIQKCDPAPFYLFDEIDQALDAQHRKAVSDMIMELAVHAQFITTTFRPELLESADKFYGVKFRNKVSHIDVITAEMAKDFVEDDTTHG
inactive: [1] 0.002 | [2] -0.001 | [3] -0.023 | [4] 0.003 | [5] -0.002 | [6] -0.004 | [7] 0.01 | [8] -0.014 | [9] 0.011 | [10] 0.01 | [11] -0.018 | [12] 0.004 | [13] -0.004 | [14] 0.008 | [15] -0.013 | [16] 0.003 | [17] 0.041 | [18] -0.018 | [19] -0.011 | [20] -0.016

SNCA (UniProt P37840)
inactive: [1] 0.102 | [2] -0.148 | [3] 0.028 | [4] 0.02 | [5] 0.013 | [6] 0.036 | [7] -0.068 | [8] -0.042 | [9] -0.059 | [10] 0.028 | [11] 0.042 | [12] -0.039 | [13] -0.027 | [14] 0.08 | [15] 0.072 | [16] -0.022 | [17] -0.109 | [18] 0.287 | [19] -0.035 | [20] 0.068

SLC7A5 (UniProt Q01650)
Sequence of UniProt Q01650 (Q01650 whole entry, looked up): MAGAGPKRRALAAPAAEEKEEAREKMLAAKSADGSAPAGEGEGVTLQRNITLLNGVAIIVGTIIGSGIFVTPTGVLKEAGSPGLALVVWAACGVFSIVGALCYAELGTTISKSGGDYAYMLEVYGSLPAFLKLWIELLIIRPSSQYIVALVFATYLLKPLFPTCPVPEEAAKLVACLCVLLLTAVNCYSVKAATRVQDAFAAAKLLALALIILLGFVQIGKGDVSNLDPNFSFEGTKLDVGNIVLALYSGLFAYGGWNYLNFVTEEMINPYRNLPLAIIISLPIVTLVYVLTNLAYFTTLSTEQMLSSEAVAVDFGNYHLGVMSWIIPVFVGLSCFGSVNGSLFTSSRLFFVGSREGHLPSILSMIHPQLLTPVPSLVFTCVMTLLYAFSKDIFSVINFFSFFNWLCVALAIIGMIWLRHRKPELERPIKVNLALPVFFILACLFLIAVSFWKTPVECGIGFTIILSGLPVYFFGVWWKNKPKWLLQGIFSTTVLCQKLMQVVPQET
active: [17] -0.312
inactive: [1] -0.011 | [2] -0.01 | [3] 0.018 | [4] -0.042 | [5] 0.036 | [6] -0.031 | [7] -0.003 | [8] 0.075 | [9] -0.043 | [10] 0 | [11] -0.027 | [12] -0.017 | [13] -0.038 | [14] -0.031 | [15] 0.06 | [16] -0.001 | [18] 0.183 | [19] 0.056 | [20] 0.046

SLC20A1 (UniProt Q8WUM9)
Sequence of UniProt Q8WUM9 (Q8WUM9 whole entry, looked up): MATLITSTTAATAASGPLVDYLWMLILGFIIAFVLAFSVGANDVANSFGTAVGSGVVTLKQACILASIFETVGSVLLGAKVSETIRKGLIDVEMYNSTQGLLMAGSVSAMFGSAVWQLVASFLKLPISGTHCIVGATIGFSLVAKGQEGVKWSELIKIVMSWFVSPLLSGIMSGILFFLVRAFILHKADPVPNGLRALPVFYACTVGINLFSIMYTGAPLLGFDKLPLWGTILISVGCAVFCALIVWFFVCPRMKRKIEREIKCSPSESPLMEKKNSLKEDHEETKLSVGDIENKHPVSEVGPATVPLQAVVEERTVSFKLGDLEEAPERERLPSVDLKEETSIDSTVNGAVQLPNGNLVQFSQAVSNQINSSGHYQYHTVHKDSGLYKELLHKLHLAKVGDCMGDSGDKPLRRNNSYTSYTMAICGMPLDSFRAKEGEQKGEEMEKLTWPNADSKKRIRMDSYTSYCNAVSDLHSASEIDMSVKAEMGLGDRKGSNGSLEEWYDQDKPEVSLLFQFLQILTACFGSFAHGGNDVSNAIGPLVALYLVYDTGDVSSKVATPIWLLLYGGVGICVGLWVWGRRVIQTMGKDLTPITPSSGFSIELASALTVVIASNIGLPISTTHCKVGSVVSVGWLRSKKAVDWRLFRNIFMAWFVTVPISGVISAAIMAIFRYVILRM
inactive: [1] 0.022 | [2] -0.028 | [3] -0.013 | [4] -0.08 | [5] 0.05 | [6] 0.072 | [7] -0.015 | [8] 0.027 | [9] 0.002 | [10] -0.054 | [11] 0.099 | [12] -0.004 | [13] 0.009 | [15] -0.028 | [16] -0.061 | [17] 0.153 | [18] -0.013 | [19] 0.063 | [20] -0.006
active: [14] 0.416
